Test results: PubChem BioAssay (EPA / NIEHS)
Values joined by “and” are separate entries in the source; they are usually repeats but may differ in a detail not shown here. Identical values can stand only once. Active and inactive are the calls of the source. Rule for the calls: active = hit-call score of the fitted dose curve at least 0.9, where 1 is the maximum; inactive = score below 0.9.

read-out: Secreted IgG (sIgG), gene 3500; assay: BSK_BT_sIgG: BioMAP Diversity Plus: BT Assay for Secreted IgG (sIgG) Biomarker Activity (AID 2284226); settings: primary human B cells with PBMC
Description: BSK_BT is a cell-based, multiplexed-readout assay that uses B cell and peripheral blood mononuclear cells, a human vascular primary cell co-culture, with measurements taken at 24 hours after chemical dosing in a microplate: 96-well plate.BSK_BT_sIgG is an assay component measured in the BSK_BT assay. It measures secreted IgG related to regulation of gene expression using ELISA technology.Data from the assay component BSK_BT_sIgG was analyzed at the endpoint, BSK_BT_sIgG, in the positive analysis fitting direction relative to DMSO as the negative control and baseline of activity. Using a type of cytokine quantitation reporter, gain or loss-of-signal activity can be used to understand protein changes. To generalize the intended target to other relatable targets, this assay endpoint is annotated to the 'immunoglobulin' intended target family, where the subfamily is 'IgG'.
The levels of cell surface (or secreted, indicated by the prefix "s") biomarker endpoints were measured by ELISA. Overt cytotoxicity to cells in confluent adherent cultures (all systems other than the BT system) was assessed by measuring total protein levels using sulforhodamine B (SRB) staining in parallel cultures at the time of biomarker measurements, indicated as SRB endpoints. For proliferation assays for adherent cell types, individual cell types are cultured at sub-confluence and relative cell numbers quantified by SRB staining at time points optimized for each system (48 h: 3C and CASM3C systems; 72 h: BT and HDF3CGF systems; 96 h: SAg system). SRB was performed by staining cells with 0.1% SRB after fixation with 10% TCA and reading wells at 560 nm.Viability and proliferation of PBMC (T cells) was quantified by Alamar Blue reduction for the SAg and BT systems. For PBMC viability (referred to as PBMC Cytotoxicity within the assay endpoint names), cells were plated (75,000/well in a 96-well plate) and then chemical samples added for 1 h before addition of activators, SEB and TSST-1 (20 ng/mL final concentration each). Cells were incubated for 90 h. Then, Alamar Blue (20 uL/well) (Invitrogen, Cat DAL1100) was added for 6 h, and the plates were read with a fluorescence microplate reader at 546/580 nm (excitation/emission). For PBMC proliferation, cells were plated and activated as above but incubated for only 16 h prior to addition of Alamar Blue. Plates were read after 6 h.

**Q.** How did the AC50 turn out when `CC=C(C)C=CC=C(C)C` was run?
**A.** 12.3 µM (active)

**Q.** `CCCCC1C(=O)N(c2ccccc2)N(c2ccccc2)C1=O` was tested. Which outcome did it give?
**A.** inactive

**Q.** `CCCCCCCCCCCC(C)=O` was tested. Which outcome did it give?
**A.** inactive

**Q.** Which outcome does the source give for `CC(C)c1cccc(C(C)C)c1N` here?
**A.** inactive

**Q.** For `CCCCCCC=O`, which outcome is on record?
**A.** inactive

**Q.** How did the AC50 turn out when `c1ccc2sc(SSN3CCOCC3)nc2c1` was run?
**A.** 8.43 µM (active)

**Q.** How did the outcome turn out when `COC(OC)(C(=O)c1ccccc1)c1ccccc1` was run?
**A.** inactive

**Q.** How did the outcome turn out when `O=C(Oc1ccccc1)c1ccccc1C(=O)Oc1ccccc1` was run?
**A.** inactive

**Q.** For `CC1=CC=C(C(C)C)CC1`, which AC50 is on record?
**A.** 20 µM (active)

**Q.** How did the outcome turn out when `CCN1CN(CC)CN(CC)C1` was run?
**A.** inactive

**Q.** For `CCCCCCOC(=O)CCCCC(=O)OCCCCCC`, which outcome is on record?
**A.** inactive

**Q.** How did the AC50 turn out when `CC(c1cc(C(C)(C)C)cc(C(C)(C)C)c1O)c1cc(C(C)(C)C)cc(C(C)(C)C)c1O` was run?
**A.** 5.95 µM (active)

**Q.** How did the outcome turn out when `O=C1CCCCCCCCCCC1` was run?
**A.** inactive

**Q.** How did the AC50 turn out when `CCCCCCCCC(CO)CCCCCC` (stereo not given) was run?
**A.** 33.7 µM (active)

**Q.** With `Clc1cc(Cl)c(Cl)c(Cl)c1Cl` as the molecule, how does the outcome read?
**A.** inactive

**Q.** How did the outcome turn out when `C=CCCCCCCCCC=O` was run?
**A.** inactive

**Q.** With `C=CC(=O)OCCCCCCOC(=O)C=C` as the molecule, how does the AC50 read?
**A.** 5.85 µM (active)

**Q.** With `C=CC(=O)NCOCCCC` as the molecule, how does the outcome read?
**A.** inactive

**Q.** How did the AC50 turn out when `C[N+](C)(C)CCCNS(=O)(=O)C(F)(F)C(F)(F)C(F)(F)C(F)(F)C(F)(F)C(F)(F)C(F)(F)C(F)(F)F` was run?
**A.** 52.4 µM (active) and 52.6 µM (active)

**Q.** With `CCC1(C)C(=O)N(Cl)C(=O)N1Cl` (stereo not given) as the molecule, how does the outcome read?
**A.** inactive

**Q.** With `Oc1ccc(/C=C/c2cc(O)cc(O)c2)cc1` as the molecule, how does the AC50 read?
**A.** 6.86 µM (active)

**Q.** For `CCOC(=O)C1=NN(c2ccc(Cl)cc2Cl)C(C)(C(=O)OCC)C1` (stereo not given), which AC50 is on record?
**A.** 20 µM (active)

**Q.** How did the outcome turn out when `C=CC(=O)NC(C)(C)C` was run?
**A.** inactive

**Q.** Which AC50 does the source give for `CC/C=C\C/C=C\C/C=C\CCCCCCCC(=O)OC` here?
**A.** 5.15 µM (active)

**Q.** Which outcome does the source give for `CC(C)[N+](C)(CCOC(=O)C1c2ccccc2Oc2ccccc21)C(C)C` here?
**A.** inactive

**Q.** How did the outcome turn out when `CC(Cl)COP(=O)(OCC(C)Cl)OCC(C)Cl` (stereo not given) was run?
**A.** inactive

**Q.** Which outcome does the source give for `CC(C)CCCCCOC(=O)CS` here?
**A.** inactive

**Q.** How did the outcome turn out when `Nc1cccc(N)n1` was run?
**A.** inactive

**Q.** How did the AC50 turn out when `COc1ccc(C(=O)/C(Br)=C\C(=O)O)cc1` was run?
**A.** 6.83 µM (active) and 8.75 µM (active)

**Q.** With `Oc1c(Cl)cc(Cl)c(Cl)c1Cl` as the molecule, how does the AC50 read?
**A.** 33.5 µM (active)

**Q.** `CCOC(=O)C1=NOC(c2ccccc2)(c2ccccc2)C1` was tested. Which AC50 did it give?
**A.** 20 µM (active)

**Q.** Which outcome does the source give for `Cc1c(O)cccc1O` here?
**A.** inactive

**Q.** For `CCCCCC1=CCCC1=O`, which AC50 is on record?
**A.** 20 µM (active)

**Q.** How did the outcome turn out when `CCc1cccc(C)c1N(C(=O)CS(=O)(=O)O)C(C)COC` (stereo not given) was run?
**A.** inactive

**Q.** With `CCCCCCCO` as the molecule, how does the outcome read?
**A.** inactive

**Q.** With `O=C(Cl)c1c(Cl)c(Cl)c(C(=O)Cl)c(Cl)c1Cl` as the molecule, how does the outcome read?
**A.** inactive

**Q.** With `C=C(C)C(=O)OCCCCCCCCCCCC` as the molecule, how does the outcome read?
**A.** inactive

**Q.** `O=C1CCCCCCCCCCCN1` was tested. Which outcome did it give?
**A.** inactive

**Q.** How did the outcome turn out when `CC=C(C)C(C)=O` was run?
**A.** inactive

**Q.** With `Fc1ccc(Br)cc1` as the molecule, how does the outcome read?
**A.** inactive
